# “And” between values parts separate entries of the source, which are not always exact repeats. Equal values may be shown once. Where a name gives a salt, the structure may show the parent alone.
# Columns and labels:
# Assay in all cases: cell viability relative to vehicle control; higher = less cytotoxic
# Settings in all cases: 10 µM
# K562 = tested on: K562
# Method in brief: (§1)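 Four leukaemia lines, as CRISPR-edited mutant clones and isogenic wild-type clones, were tested against Selleck bioactive, kinase and epigenetic probe libraries after removal of identity-inconsistent compounds. Cells were exposed to a single 10 µM dose for 48 h, and CellTiter-Glo luminescence was then read. Viability was calculated relative to the on-plate vehicle control.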
# MARIMO = tested on: MARIMO
# Method in brief: as §1
# MOLM14 = tested on: MOLM14
# Method in brief: as §1
# OCI-AML2 = tested on: OCI-AML2
# Method in brief: as §1
SMILES,cell viability (K562; SRSF2 genotype: SRSF2 P95H/wt),cell viability (K562; SRSF2 genotype: SRSF2 wt/wt),cell viability (MARIMO; SRSF2 genotype: SRSF2 P95H/wt),cell viability (MARIMO; SRSF2 genotype: SRSF2 wt/wt),cell viability (MOLM14; SRSF2 genotype: SRSF2 P95H/wt),cell viability (MOLM14; SRSF2 genotype: SRSF2 wt/wt),cell viability (OCI-AML2; SRSF2 genotype: P95H/wt),cell viability (OCI-AML2; SRSF2 genotype: wt/wt)
CN[C@@H](C)C(=O)N[C@H](C(=O)N1CCC[C@H]1C(=O)N[C@H](C(=O)NCCCCCCNC(=O)[C@@H](NC(=O)[C@@H]1CCCN1C(=O)[C@@H](NC(=O)[C@H](C)NC)C1CCCCC1)C(c1ccccc1)c1ccccc1)C(c1ccccc1)c1ccccc1)C1CCCCC1,0.93% and 3.98%,3.06%,29.5%,8.11%,0.7%,0.53%,4.1%,9.14%
CC(C)(C)c1nc(-c2cccc(NS(=O)(=O)c3c(F)cccc3F)c2F)c(-c2ccnc(N)n2)s1,90.3% and 101%,84.3%,78.5%,75.8%,73.6%,68.2%,93.2%,83.9%
CC1(C)C[C@@H]1C(=O)N/C(=C\CCCCSC[C@H](N)C(=O)O)C(=O)O [Cilastatin],104% and 93.4%,105%,97%,100%,104%,103%,102%,110%
CNc1ncc2cc(-c3cc(NC(=O)NCCC(C)(C)C)c(F)cc3C)c(C)nc2n1,14.9% and 29.3%,22%,36.9%,34.9%,27.2%,23.9%,31.7%,34.6%
Clc1ccc(C(c2c[nH]c3ccccc23)c2c[nH]c3ccccc23)cc1,83% and 83.3%,76.5%,86.3%,93.2%,62.7%,73%,92%,96.7%
CN1CCN(Cc2ccc(NC(=O)Nc3ccc(Oc4cc(NC(=O)C5CC5)ncn4)cc3)cc2C(F)(F)F)CC1,21.2% and 19%,20.5%,1.8%,1.13%,0.31%,0.31%,0.36%,1.73%
OCCc1ccc(O)c(O)c1 [Hydroxytyrosol],94.8% and 103%,98.2%,90.5%,103%,97.5%,104%,105%,106%
Cn1cc(/C=C2\C(=O)Nc3cccnc32)c2ccccc21,98% and 98.2%,96.4%,91.2%,94.3%,25.7%,22.9%,49.4%,56.2%
Cc1cc(C)nc(NC(=S)N2CCN(Cc3ccc(C(F)(F)F)cc3)CC2)c1,71.2% and 80.6%,73.2%,67.4%,64.5%,77.3%,86.6%,37.8%,54%
Cc1cn([C@H]2C=C[C@@H](CO)O2)c(=O)[nH]c1=O [Stavudine],104% and 107%,98.3%,95%,96.1%,102%,103%,97.2%,110%
CN(C[C@@H]1COCCO1)S(=O)(=O)Nc1ccc2ccc3ncc(-c4cnn(C)c4)cc3c(=O)c2c1,77.6% and 96.8%,82.6%,74.1%,72.6%,20.4%,16.7%,41.6%,47.3%
NC1(c2ccc(-c3nc4ccn5c(=O)[nH]nc5c4cc3-c3ccccc3)cc2)CCC1 [MK-2206 dihydrochloride],38.7% and 32.2%,48.4%,51.4%,53.3%,14.7%,22.9%,5.42%,27.8%
C[C@@H](Nc1nc(N[C@H](C)C(F)(F)F)nc(-c2cccc(Cl)n2)n1)C(F)(F)F [Vorasidenib (AG-881)],91.3% and 90.9%,84.7%,88.3%,105%,89%,85.3%,104%,98.3%
COc1cc2c(cc1O)C[C@H]1c3cc(O)c(OC)cc3CC[N@@+]1(C)C2 [Phellodendrine],104% and 97.8%,102%,98.9%,98.7%,111%,102%,101%,96.4%
CCCN1CCCC[C@H]1C(=O)Nc1c(C)cccc1C [Ropivacaine HCl],91% and 94.8%,94.2%,99.7%,89%,95%,95.4%,98%,95.6%
CC(C)=CCCC(C)(O)C1CCC2(C)C1C(O)CC1C3(C)CCC(OC4OC(CO)C(O)C(O)C4OC4OC(CO)C(O)C(O)C4O)C(C)(C)C3CCC12C [(20R)Ginsenoside Rg3],105% and 103%,99.1%,107%,122%,108%,109%,105%,128%
CCCN(CCC)S(=O)(=O)c1ccc(C(=O)O)cc1 [Probenecid (Benemid)],99.3% and 88.4%,91%,92.1%,101%,96.4%,97%,96.2%,88.9%
Cc1ccc(-n2[nH]c(C)c(N=Nc3cccc(-c4cccc(C(=O)O)c4)c3O)c2=O)cc1C [Eltrombopag olamine],76% and 80.3%,69.3%,54.9%,69%,75.4%,68.5%,66.3%,60.3%
CCCCOc1c(C(=O)c2c(F)cc(C)cc2F)c[nH]c2nncc1-2,104% and 105%,114%,72.6%,84.8%,68.8%,87.7%,57.1%,59.5%

# — the supplement of paper PMC10981050
